According to PubChem BioAssay AID743364 (National Center for Advancing Translational Sciences (NCATS), 2014):
Calls of active or inactive are those of the source. The call rests on the fitted dose curve; in most records, active means well fitted curve in the direction sought with a large enough effect; inactive means no such curve, though single readings can be large or run the other way. Where a SMILES comes first, the peptide text is derived from it. [ ]: non-standard residue; d: D form. Orn = NCCC[C@H](N)C(=O)O

test: qHTS profiling of inhibitors of Plasmodium falciparum (3D7) proliferation (acoustic dispense); conditions: P. falciparum 3D7 in erythrocytes, SYBR Green, 72 h; series mostly up to 49.8 µM; activity change: at the top concentration

Q: For `O=C1c2c(O)ccc(O)c2C(=O)c2c(NCCNCCO)ccc(NCCNCCO)c21`, which “activity change” value is on record?
A: -8.46% (inactive)

Q: For `CO[C@H]1C=CC=C(C)C(=O)NC2=CC(=O)C(NCCN(C)C)=C(C[C@@H](C)C[C@H](OC)[C@@H](O)[C@@H](C)C=C(C)[C@@H]1OC(N)=O)C2=O`, which “activity change” value is on record?
A: 111% (inactive)

Q: For `C=C[C@@H]1CN2CCC1C[C@@H]2C(O)c1ccnc2ccc(OC)cc12` (stereo not given in full), which “activity change” value is on record?
A: 4.64% (inactive)

Q: With `COC(=O)c1ccc2c(C(=Nc3ccc(N(C)C(=O)CN4CCN(C)CC4)cc3)c3ccccc3)c(O)[nH]c2c1` as the molecule, how does the “activity change” value read?
A: 25.2% (inactive)

Q: With `COc1ccc(-c2ccc3ncc4c(c3c2)n(-c2ccc(N3CCNCC3)c(C(F)(F)F)c2)c(=O)n4C)cn1` as the molecule, how does the “activity change” value read?
A: -0.783% (inactive)

Q: For `COc1cc(NC(C)CCCN)c2ncccc2c1` (stereo not given), which “activity change” value is on record?
A: 0.981% (inactive)

Q: Which “activity change” value does the source give for `Cn1c2ccccc2c2c3c(c4c5ccccc5n(CCC#N)c4c21)CNC3=O` here?
A: 26.1% (inactive)

Q: Which “activity change” value does the source give for `COCCn1c2c([n+](Cc3cnccn3)c1C)C(=O)c1ccccc1C2=O` here?
A: 0.59% (inactive)

Q: For `CC(=NNC(=S)N1CCC1)c1ccccn1`, which “activity change” value is on record?
A: -1.01% (inactive)

Q: With `Clc1ccc2c(N3CCN(CCCN4CCN(c5ccnc6cc(Cl)ccc56)CC4)CC3)ccnc2c1` as the molecule, how does the “activity change” value read?
A: -1.45% [at 23.2 µM] (inactive)

Q: Which “activity change” value does the source give for `COc1ccc2nc3cc(Cl)ccc3c(Nc3cc(CN4CCCC4)c(O)c(CN4CCCC4)c3)c2n1` here?
A: -4.07% (inactive)

Q: For `COc1ccc(-c2cc3c(C)nc(N)nc3n(C3CCC(OCCO)CC3)c2=O)cn1` (stereo not given), which “activity change” value is on record?
A: -1.59% (inactive)

Q: For `C[C@H]1c2cccc(O)c2C(O)=C2C(=O)[C@]3(O)C(O)=C(C(N)=O)C(=O)[C@@H](N(C)C)[C@@H]3[C@@H](O)[C@@H]21`, which “activity change” value is on record?
A: -0.335% (inactive)

Q: Which “activity change” value does the source give for `c1cncc(CN2CCC(n3ncc4c(N5CCOCC5)nc(-c5ccc6[nH]ccc6c5)nc43)CC2)c1` here?
A: 0.532% (inactive)

Q: With `CCCCN(CCCC)CC(O)c1cc(Cl)cc2c1-c1ccc(Cl)cc1C2=Cc1ccc(Cl)cc1` (stereo not given) as the molecule, how does the “activity change” value read?
A: -1.15% (inactive)

Q: With `Cn1c(=O)n(-c2ccc(C(C)(C)C#N)cc2)c2c3cc(-c4cnc5ccccc5c4)ccc3ncc21` as the molecule, how does the “activity change” value read?
A: 0.256% (inactive)

Q: Which “activity change” value does the source give for `CCN(CC)Cc1cc(Nc2ccnc3cc(Cl)ccc23)ccc1O` here?
A: -0.785% [at 23.2 µM] (inactive)

Q: For `CN([C@@H](Cc1ccc(OS(=O)(=O)c2cccc3cnccc23)cc1)C(=O)N1CCN(c2ccccc2)CC1)S(=O)(=O)c1cccc2cnccc12`, which “activity change” value is on record?
A: 1.31% (inactive)

Q: With `C[C@@H]1CCC2[C@@H](C)[C@@H](O)O[C@@H]3O[C@@]4(C)CC[C@@H]1[C@@]23OO4` (stereo not given in full) as the molecule, how does the “activity change” value read?
A: -0.572% (inactive)

Q: For `CC(Sc1nc2ccccc2[nH]1)C(=O)NN=Cc1cc(Br)ccc1O` (stereo not given), which activity change is on record?
A: 28.2% [at 4.15 µM] (inactive)

Q: With `O=C1NC(=O)C(=Cc2ccc3nccc(-c4ccncc4)c3c2)S1` as the molecule, how does the “activity change” value read?
A: 1.47% (inactive)

Q: For `Cc1ccc([N+](=O)[O-])cc1S(=O)(=O)N(C)N=Cc1cnc2ccc(Br)cn12`, which “activity change” value is on record?
A: -0.0818% (inactive)

Q: With `CC(C)C[C@@H]1NC(=O)[C@H](CCCN)NC(=O)[C@H](C(C)C)NC(=O)[C@@H]2CCCN2C(=O)[C@@H](Cc2ccccc2)NC(=O)[C@H](CC(C)C)NC(=O)[C@H](CCCN)NC(=O)[C@H](C(C)C)NC(=O)[C@@H]2CCCN2C(=O)[C@@H](Cc2ccccc2)NC1=O` (cyclo(V[Orn]L[dF]PV[Orn]L[dF]P)) as the molecule, how does the “activity change” value read?
A: 1.28% (inactive)

Q: Which “activity change” value does the source give for `CCS(=O)(=O)Nc1ccc2[nH]c(O)c(C(=Nc3ccc(CN4CCCCC4)cc3)c3ccccc3)c2c1` here?
A: -1.12% (inactive)

Q: Which “activity change” value does the source give for `C[C@H](Cn1cnc2c(N)ncnc21)OCP(=O)(O)O` here?
A: 0.919% (inactive)

Q: Which “activity change” value does the source give for `COc1cc2c(Oc3ccc(NC(=O)C4(C(=O)Nc5ccc(F)cc5)CC4)cc3F)ccnc2cc1OCCCN1CCOCC1` here?
A: 6.54% (inactive)

Q: For `Nc1ccc(-c2ccc3ncc4ccc(=O)n(-c5cccc(C(F)(F)F)c5)c4c3c2)cn1`, which “activity change” value is on record?
A: -7.03% (inactive)

Q: For `COc1ccc2cc3[n+](cc2c1OC)CCc1cc2c(cc1-3)OCO2`, which “activity change” value is on record?
A: -1.81% (inactive)

Q: Which “activity change” value does the source give for `CS(=O)(=O)CCNCc1ccc(-c2ccc3ncnc(Nc4ccc(OCc5cccc(F)c5)c(Cl)c4)c3c2)o1` here?
A: 29.8% (inactive)

Q: For `CCCCCCOC(=O)C1(O)CC2OC1(C)n1c3ccccc3c3c4c(c5c6ccccc6n2c5c31)C(=O)NC4` (stereo not given), which activity change is on record?
A: 34.6% [at 1.88 µM] (inactive)

Q: With `OB1OCc2cc(F)ccc21` as the molecule, how does the “activity change” value read?
A: 5.24% (inactive)

Q: For `O=C1c2ccccc2-[n+]2ccc3c([nH]c4ccccc43)c21`, which “activity change” value is on record?
A: 9.49% (inactive)

Q: For `CN(Cc1cnc2nc(N)nc(N)c2n1)c1ccc(C(=O)N[C@@H](CCC(=O)O)C(=O)O)cc1`, which “activity change” value is on record?
A: -0.179% (inactive)

Q: With `CCC(=O)N1CCN(c2ccc(-n3c(=O)ccc4cnc5ccc(-c6cnc7ccccc7c6)cc5c43)cc2C(F)(F)F)CC1` as the molecule, how does the “activity change” value read?
A: 0.958% (inactive)

Q: With `NC(=NCCCCCCN=C(N)N=C(N)Nc1ccc(Cl)cc1)N=C(N)Nc1ccc(Cl)cc1` as the molecule, how does the “activity change” value read?
A: 6.59% (inactive)
